# PubChem BioAssay AID1458 (National Center for Advancing Translational Sciences (NCATS), 2008)
# In all, about 210,000 compounds went through this assay and about 5,900 (2.8%) were called active. Entries that show only a call come without a potency. Inconclusive results (about 5%) are left out. Calls follow the shape of the dose curve; as a rule, active = well fitted activation curve with a large enough effect; inconclusive = small, poorly fitted or top-dose-only effect; inactive = no such curve, though single readings can be large or run the other way. This excerpt belongs to a sample that is enriched for actives.
# Experiment: qHTS Assay for Enhancers of SMN2 Splice Variant Expression; also: nearly all actives have a fitted effect of over 55% in size
# Settings: HEK293 SMN2-luciferase splicing reporter, luminescence, 30-36 h; series mostly up to 46.1 µM
# Procedure, shortened: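 qHTS luciferase splicing reporter: luminescence rises when SMN2 exon 7 is included in transfected HEK293 cells. Compound exposure lasted 30-36 h at 37C, with 4.5 mM final sodium butyrate as control, followed by a ONE-Glo read.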
# Potency is read from the fitted curve at half-maximal effect.
row,Compound,Potency
1,Cc1ccc(C(=O)NNC(=O)c2cccs2)cc1,inactive
2,COCCNc1nc(N)c([N+](=O)[O-])c(NCCO)n1,inactive
3,CSc1ccc(C#N)cc1NC(=O)c1cccc(Cl)c1,inactive
4,COc1ccc(C)cc1-n1c(-c2ccc(C)cc2)cc2c1CC(C)(C)CC2=O,inactive
5,O=C(Nc1ccn(Cc2ccc(F)cc2)n1)c1ccncc1,inactive
6,CCN1CCN(c2cc(C)c3cc(NC(=O)c4cc(Cl)ccc4OC)ccc3n2)CC1,inactive
7,Cn1c(=O)n(Cc2ccco2)c(=N)c2c3c(sc21)CCCC3,inactive
8,Cc1cccc(C(CC(=O)NCC2(c3ccccc3)CCCC2)c2ccccc2)c1O (stereo not drawn),inactive
9,COc1cc(CNCCSc2nnnn2C)ccc1OCc1ccc(Cl)cc1Cl,inactive
10,CCN(CC)C(=O)c1sc2nc(-c3ccccc3)ccc2c1N,7.94 µM (active)
11,Cc1cc(C)c(NC(=O)c2cc3sc(Cl)cc3n2C)c(C)c1,inactive
12,CCc1ccccc1N1CC(c2nc3ccccc3n2CCCCOc2ccccc2)CC1=O (stereo not drawn),inactive
13,CCCCOc1ccc(CN2C(=O)C(=O)c3cc(Br)cc(C)c32)cc1OC,inactive
14,CC(C)C(=O)Nc1cccc(C(=O)Nc2ccc3c(c2)OCO3)c1,15.8 µM (active)
15,COc1cc(NS(=O)(=O)c2cccs2)cc(OC)c1,inactive
16,O=C(Nc1nc2cc3c(cc2s1)OCCO3)c1cccc(S(=O)(=O)N2CCOCC2)c1,inactive
17,COc1ccc(N2CCN(C(=O)CSc3ncnc4c3cnn4-c3ccc(OC)cc3)CC2)cc1,inactive
18,COc1ccc(-c2noc(CN(C)S(=O)(=O)c3ccc(C)cc3)n2)cc1,inactive
19,CCOc1ccc2nc(N3CCC(C(=O)Nc4cc(C)ccc4C)CC3)sc2c1,inactive

row,Compound,Potency
1,O=C(CN1C(=O)COc2ccccc21)Nc1ccc(F)cc1,inactive
2,Cc1c(NC(=O)Nc2ccccc2)cccc1[N+](=O)[O-],inactive
3,CCOc1ccccc1N(C)C(=O)c1cc2c(s1)-c1ccccc1OC2,inactive
4,COC(=O)C1=C(c2ccccc2)c2ccccc2S(=O)(=O)N1CC(=O)Nc1ccccc1C(F)(F)F,inactive
5,CCn1c(SCC(=O)Nc2nccs2)nnc1-c1ccncc1,inactive
6,CN(c1ccc(C(=O)NCCC2=CCCCC2)cc1)S(C)(=O)=O,11.2 µM (active)
7,COc1ccc(C(=O)Nc2onc3c2CCCC3)cc1,0.794 µM (active)
8,COc1ccc(CCN2C(=O)N(c3cccc(OC)c3)C(=O)C2CC(=O)Nc2ccccc2)cc1 (stereo not drawn),inactive
9,CCOc1ccccc1NC(=O)CSc1ncc(S(=O)(=O)c2ccc(C(C)(C)C)cc2)c(=O)[nH]1,inactive
10,COc1ccccc1-c1nnc(NC(=O)c2ccc3ncsc3c2)o1,14.1 µM (active)
11,COc1cccc(C(=O)NNC(=O)c2ccccc2Br)c1,inactive
12,O=C(NC1CCCC1)c1ccc(Br)s1,inactive
13,S=C(c1ccc(-c2ccccc2)o1)N1CCCCC1,12.6 µM (active)
14,COc1ccccc1NC(=O)c1sc2nc(C)c(C(=O)Nc3ccc(Cl)cc3)c(-c3ccc(Br)cc3)c2c1N,inactive
15,N#CC(=C1CCCC1)c1nc(-c2ccc(Cl)cc2)cs1,inactive
16,Cn1nc(-c2ccccc2)c(-c2nc(-c3ccc(Cl)cc3)no2)c1Cl,inactive
17,COc1ccc(-c2cc(NCc3ccc(F)cc3)n3cnnc3n2)cc1,inactive
18,CCCCS(=O)(=O)c1oc(-c2cccs2)nc1S(=O)(=O)c1ccccc1,inactive
19,COc1ccc(C(=O)Nc2nncs2)c(OC)c1,11.2 µM (active)
